DAX1 inh-1 – inhibits human nuclear receptor DAX1; P51843; HEK293 Gal4-DAX1 luciferase reporter, luminescence; inhibition, % at 6.75 µM; 340,000 tested, 0.99% active; AID 504766;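 active = inhibition above the mean over all tested compounds plus 3 SD, cut at about 4.2% in these data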;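 also: inhibition shows as a rise in luminescence from relieved DAX1 repression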
hcDAF-12 act – activators of H. contortus DAF-12 nuclear receptor. HEK293 hcDAF-12 lit1-tk-luc reporter, luminescence; 0% DMSO, 100% Δ7-dafachronic acid. activation, % at 6.8 µM. 370,000 tested, 1.4% active;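 active = activation above the mean of all tested compounds plus 3 SD, cut at about 5.5% in these data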
hgDAF12 agonist – agonists of H. glycines DAF-12 nuclear receptor; HEK293 GAL4-hgDAF12 UAS-luciferase reporter, agonist luminescence; normalized to butyrate control; activation, % at 6.8 µM; 370,000 tested, 1.8% active;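 active = activation above a cutoff set at the mean of all screened compounds plus 3 SD, cut at about 10% in these data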
DAX1 inh-2 – DAX1 (NR0B1) inhibition, primary screen; HEK293T StAR-luciferase reporter, SF-1/DAX-1 repression relief; inhibition, % at 6.8 µM; 370,000 tested, 1.1% active; AID 652010;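 active = inhibition above the mean over all tested compounds plus 3 SD, cut at about 3.6% in these data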;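 also: higher inhibition means more luminescence from relief of DAX-1 repression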
ssDAF-12 act – S. stercoralis DAF-12 activation, primary screen; HEK293 ssDAF-12/GRIP1 lit1-tk-luc reporter, luminescence; % of 3 µM dafachronic acid response; 370,000 tested, 1% active; activation, % at 6.8 µM; AID 652126;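 active = activation above the mean over all tested compounds plus 3 SD, cut at about 0.9% in these data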
LXR ag – activates human LXR-beta, counter-screen for hcDAF-12 agonists; 3,400 tested, under 10 active; activation, % at 6.8 µM; HEK293 Gal4-LXR tk-luc reporter, luminescence, 24 h; normalized: DMSO 0%, positive control 100%; AID 743027; shares compounds with hcDAF-12 act;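 active = mean percent activation of the reporter above a cutoff set as the average over tested compounds plus their standard deviation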
Target sequence (P55055 whole entry, looked up, the tested form may be a part): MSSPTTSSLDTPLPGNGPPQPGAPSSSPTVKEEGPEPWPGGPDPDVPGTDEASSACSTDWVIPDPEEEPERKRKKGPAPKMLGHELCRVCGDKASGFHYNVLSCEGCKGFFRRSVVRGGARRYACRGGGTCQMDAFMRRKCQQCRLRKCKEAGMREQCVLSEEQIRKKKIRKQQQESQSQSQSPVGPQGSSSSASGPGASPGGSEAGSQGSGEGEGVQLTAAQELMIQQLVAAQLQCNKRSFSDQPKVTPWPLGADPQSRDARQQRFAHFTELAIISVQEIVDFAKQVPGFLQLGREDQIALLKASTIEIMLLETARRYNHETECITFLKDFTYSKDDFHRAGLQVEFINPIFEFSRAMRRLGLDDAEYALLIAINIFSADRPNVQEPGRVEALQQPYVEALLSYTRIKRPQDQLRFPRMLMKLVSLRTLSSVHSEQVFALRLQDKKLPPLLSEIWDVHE
hcDAF12 ag – hcDAF-12 agonism, confirmation assay; shares compounds with hcDAF-12 act; HEK293 hcDAF-12 lit1-tk-luc reporter, luminescence; % of Δ7-dafachronic acid response; activation, % at 6.8 µM; 3,400 tested, 61% active; AID 743032;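 active = mean activation across triplicate tests above the threshold derived from the earlier primary screen, cut at about 5.5% in these data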
Of the large screens only hits and unclear results are named; the others gave an inactive call (follow-up assays come after a bar, where shown). A selection: hits, their analogues and other compounds. The true share with any hit is near 4.1%.

COc1ccc(S[C@]2(C(=O)N3CCN(c4ncccn4)CC3)CC(=O)N(C(=O)c3ccccc3)[C@@H]2c2ccc(OC)cc2)cc1	none (no result: DAX1 inh-1)
COC(=O)[C@]12C[C@H](CC(=O)NCCCN3CCCC3=O)C(=O)N(CCc3ccc(OC)c(OC)c3)C1=C[C@H](C(C)C)O[C@@H]2C1CC1	none (no result: DAX1 inh-1)
Cc1csc2ncc(C(=O)Nc3ccon3)c(=O)n12	hcDAF-12 act 9.5 | LXR ag inactive | hcDAF12 ag inactive
O=C(C1=C(O)C(=O)N(CCN2CCOCC2)C1c1cccc(F)c1)c1cc2ccccc2o1 (configuration not stated)	hcDAF-12 act 8.3 | LXR ag inactive | hcDAF12 ag inactive
COC(=O)C1CCN(c2nc3ccccc3nc2C(C#N)C(=O)NCCc2ccccc2)CC1 (configuration not stated)	hcDAF-12 act 8.2 | LXR ag inactive | hcDAF12 ag inactive
Cc1ccccc1C(=O)Nc1cccc(-c2ccc(N3CCOCC3)nn2)c1	none
N#Cc1ccccc1NC(=O)c1ccc2c(c1)OCCO2	none
COc1ccc(Cl)cc1C(=O)O/N=C(\N)c1ccccn1	hcDAF-12 act 7.1 | LXR ag inactive | hcDAF12 ag inactive
COc1ccc(CNC(=O)COC(=O)c2cc3ccccc3o2)cc1	none
O=C(NCC(=O)N1CCN(c2ncccn2)CC1)c1ccc(F)cc1	none
COc1ccccc1CC(=O)NC1CC1	none
CC(C)CC1CCCCC1OC(=O)CN1CCCCC1 (configuration not stated)	none
NC(=O)c1cc(C(=O)c2ccc(Cl)cc2)c[nH]1	none
C/C(=N\NC(N)=S)c1ccc2c(c1)OCCO2	none
CC(=O)N=c1sc2c3ccccc3ccc2n1C	hcDAF-12 act 7.5 | LXR ag inactive | hcDAF12 ag inactive
CCc1ccc([C@@H]2C[C@H]3[C@@H](CN2S(=O)(=O)c2ccc(C)cc2)C(=O)C[C@@H](c2ccc(C)cc2)N3S(=O)(=O)c2ccc(C)cc2)cc1	none
N/C(=N\OC(=O)c1cccc2ccccc12)c1ccncc1	hcDAF-12 act 7.5, ssDAF-12 act 2.3 | LXR ag inactive | hcDAF12 ag inactive
COc1cc(OC)c(-c2nc3ccccc3s2)cc1OC	none
C/C(N)=C(/C#N)C(=O)CSc1nnnn1-c1ccc(C)cc1	hcDAF-12 act 7.0 | LXR ag inactive | hcDAF12 ag inactive
Clc1ccccc1-c1cc2nc(NCCCn3ccnc3)ccn2n1	hcDAF-12 act 7.2 (no result: DAX1 inh-1) | LXR ag inactive | hcDAF12 ag inactive
O=C(Cn1cncc1-c1ccc([N+](=O)[O-])cc1)Nc1ccccc1F	none
CCOC(=O)[C@]12CCCC=C1N(Cc1ccc3c(c1)OCO3)C(=O)[C@H](CC(=O)N1CCCCC1)C2	none (no result: DAX1 inh-1)
Cc1ccc(NCC(=O)c2ccccc2)cc1Cl	hcDAF-12 act 7.7 | LXR ag inactive | hcDAF12 ag inactive
Cc1ccc(S(=O)(=O)N2CCN(C(=O)c3ccc4ccccc4n3)CC2)c(C)c1	hcDAF-12 act 7.2, hgDAF12 agonist 11.5 | LXR ag inactive | hcDAF12 ag 8.4
Cc1ccc2nc(-c3ccco3)c(Cc3ccccc3C(F)(F)F)n2c1	none (no result: DAX1 inh-1)
Cn1nnnc1SCc1nc2ccccc2s1	hcDAF-12 act 8.7, ssDAF-12 act 2.1 | LXR ag inactive | hcDAF12 ag 8.5
O=C(Nc1cccc2cccnc12)c1ccc(Cl)cc1	hcDAF-12 act 6.7, ssDAF-12 act 1.2 | LXR ag inactive | hcDAF12 ag 7.6
O=C1C=CC(=O)N1c1ccc2ccccc2c1	hcDAF-12 act 7.4 | LXR ag inactive | hcDAF12 ag inactive
Oc1ccccc1-c1cc(-c2ccco2)[nH]n1	hcDAF-12 act 7.6, hgDAF12 agonist 11.7 | LXR ag inactive | hcDAF12 ag 9.2

Source: PubChem BioAssay (The Scripps Research Institute Molecular Screening Center)
